Many of the other results were omitted from the sample, so hits are more common in it than they were.
RE007 growth inh = qHTS Assay for Inhibitors of the HIV-1 protein Vpr; 360,000 compounds, 0.21% hits; Potency, µM (highest dose often 92.2 µM), without a hit: at the top dose activity change, negative = less growth, usual class: inhibitors; S. pombe RE007 Vpr strain, BacTiter-Glo ATP luminescence, 24 h; active = well fitted falling curve with a large enough effect; inconclusive = small, poorly fitted or top-dose-only effect; inactive = no such curve, though single readings can be large or run the other way; note: potency is the fitted concentration of half-maximal effect; % is set by controls: 0 for no effect and ±100 for the full control effect; nearly all actives have a fitted effect of over 50% in size
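Fission yeast RE007 carrying one integrated HIV-1 vpr copy, seeded at OD 0.01 in PMG+AL medium with 23 nL pinned compound. Grown 24 h at 30 degrees; viability read by BacTiter-Glo luminescence after 5 min.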
Tb PYK inh = qHTS of Trypanosoma Brucei Inhibitors; Potency, µM (titrated, usually from 76.8 µM), for the others: at the highest dose activity, negative = inhibition, most hits filed as inhibitors; 410,000 compounds, 0.12% hits; pyruvate kinase (Trypanosoma brucei), Q57TT1; TbPYK enzyme, Kinase-Glo Plus ATP luminescence, 45 min; note: potency is the fitted concentration of half-maximal effect; % is set by controls: 0 for no effect and ±100 for the full control effect; nearly all actives have a fitted effect of over 50% in size
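ADP (130 uM final) triggers the TbPYK reaction after compound addition; incubation is 45 min at room temperature. Kinase-Glo Plus is then added and luminescence imaged. Normalized data are fitted to concentration-effect curves.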
CHX counter = Cycloheximide Counterscreen for Small Molecule Inhibitors of Shiga Toxin | max response, % | cell reporter, cycloheximide protein synthesis inhibition counterscreen | 300,000 compounds, 12% hits; in the data active = max response mostly above about 13%, no sharp cut-off; inactive = mostly below about 14%; note: read at 38.3 µM for the half of the compounds with a filed dose; 0% is about no effect
FBPA Giardia inh = qHTS Assay for Inhibitors of Fructose-1,6-bisphosphate Aldolase from Giardia Lamblia; A8B2U2; purified Giardia FBPA; Potency, µM (series often up to 59.6 µM), for inactives: at the top dose activity, negative = inhibition, hits mostly inhibitors; 290,000 compounds, 0.71% hits; AID 2451, 2010; note: potency is the fitted concentration of half-maximal effect; % is set by controls: 0 for no effect and ±100 for the full control effect; nearly all actives have a fitted effect of over 55% in size
Target sequence (A8B2U2 whole entry, looked up): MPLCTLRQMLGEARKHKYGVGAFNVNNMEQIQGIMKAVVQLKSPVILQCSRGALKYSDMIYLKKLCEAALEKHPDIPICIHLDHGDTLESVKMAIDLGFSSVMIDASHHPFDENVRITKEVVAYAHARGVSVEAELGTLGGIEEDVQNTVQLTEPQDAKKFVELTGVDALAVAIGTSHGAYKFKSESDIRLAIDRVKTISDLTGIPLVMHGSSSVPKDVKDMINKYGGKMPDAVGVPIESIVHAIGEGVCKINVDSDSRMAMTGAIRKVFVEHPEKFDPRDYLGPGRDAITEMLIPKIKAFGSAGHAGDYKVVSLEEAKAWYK
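Giardia FBPA (40 nM reagent) was preincubated 10 min at RT with compound (up to 57.5 uM final), then substrate plus GAPDH/TPI/NAD/arsenate coupling system with diaphorase/resazurin was added; resorufin fluorescence (525/598 nm) was read after 20 min.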
LmPK inhibitor = qHTS Assay for Inhibitors of Leishmania Mexicana Pyruvate Kinase (LmPK). Q27686. purified LmPK, Kinase-Glo ATP luminescence, 1 h. Potency, µM (highest dose often 57.5 µM), for inactives: top-dose activity change, negative = inhibition, most hits filed as inhibitors. 290,000 compounds, 0.37% hits; note: potency is the fitted concentration of half-maximal effect; % is set by controls: 0 for no effect and ±100 for the full control effect
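Purified LmPK (0.1 nM) converted ADP (0.1 mM) to ATP with PEP (0.5 mM) in imidazole buffer pH 7.2 with KCl and MgCl2, 1 h at room temperature. ATP was read by Kinase-Glo luminescence; data normalized to uninhibited and no-enzyme controls.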
Shiga toxin inh = A qHTS for Small Molecule Inhibitors of Shiga Toxin | Vero cells, Shiga toxin protein synthesis inhibition reporter | inhibition, % at 38.7 µM | 290,000 compounds, 9.2% hits | AID 2315, 2010; in the data active = inhibition mostly above about 28%, no sharp cut-off; inactive = mostly below about 43%; note: 0% is about no effect
* = called active by the depositor; ? = inconclusive; nt = no result given; + = active, no number; ! = not active in a repeat; [ ] = dose if it differs, or a comment. Unless noted, calls come from the whole dose curve; as a rule, active = well fitted curve in the direction sought with a large enough effect; inconclusive = small, poorly fitted or top-dose-only effect, or another doubt; inactive = no such curve, though single readings can be large; an effect the other way counts as inactive or inconclusive.

SMILES	RE007 growth inh	Tb PYK inh	CHX counter	FBPA Giardia inh	LmPK inhibitor	Shiga toxin inh
CCOc1ccc2nc(NC(=O)CSc3cn[nH]n3)sc2c1	7%	-7%	34*	-1%	8%	149*
CSc1ncc(CN2CCCC(C(=O)c3cccc(Cl)c3)C2)cn1 (centres undefined)	-4%	0%	-3	1%	2%	-2
C(=N\n1cnnc1)/c1ccc(OCc2ccccc2)cc1	3%	-5%	24*	-12%	-6%	62
Cc1cc(C)c2nc(-n3nc(C)cc3N)cc(C)c2c1	-11%	-3%	26*	1%	-1%	108*
CCOC(=O)c1nn(-c2ccc(OC)cc2)c(=O)c2c(NC(=O)Cc3ccccc3)scc12	nt	nt	10	nt	nt	-1
CCN1CCN(c2cc(C)c3cc(NC(=O)c4ccc(Br)o4)ccc3n2)CC1	-6%	1%	15*	-19%	5%	102
CCCc1ncc(C(O)c2cccc(OC)c2)n1C (centres undefined)	13%	2%	-2	7%	5%	14
O=[N+]([O-])c1ccc(CSC2=NCCS2)cc1	0%	-9%	27*	3%	2%	nt
COC(=O)c1ccc(Cn2c(SCc3ccc(F)cc3)nc3ccncc32)cc1	nt	-4%	nt	nt	nt	nt
O=C(/C=C/c1ccccc1)Nc1sc2c(c1C(=O)O)CCC2	-30%	-8%	25*	?	3%	41*
O=C1Nc2ccccc2/C1=C/c1cnc[nH]1	-4%	-1%	1	0%	-9%	-6
COc1cc(NC(=O)CCc2c(C)nn(-c3ccc4nnc(C)n4n3)c2C)cc(OC)c1OC	nt	0%	nt	nt	nt	nt
c1csc(-c2nn3c(C4COc5ccccc5O4)nnc3s2)c1 (centres undefined)	0%	-26%	36*	3%	5%	45*
CON(C)C(=O)c1nnc2c(n1)[nH]c1ccccc12	nt	nt	nt	3%[12.9 µM]	nt	nt
Cc1ccc(C(=O)O/N=C/c2ccc(N(C)C)cc2)cc1	11%	4%	-3	-1%	2%	-1
CCOc1ncccc1C(=O)Nc1nc(SC)ns1	-8%	1%	28*	0%	-1%	66*
O=C(N/N=C\C=C\c1ccco1)c1cc(-c2ccc3ccccc3c2)n[nH]1	-8%	-4%	24*	-17%	1%	+
CCOC(=O)CCC(=O)Nc1nnc2n1CCS2	nt	-1%	nt	nt	nt	nt
Nc1c(C(=O)Nc2ccc(Cl)cc2)oc2ccccc12	7%	-3%	55*	-8%	0%	175*
Cc1ccc(NC(=O)c2ccc(C)cc2)cc1	1%	1%	nt	nt	nt	nt
CCOC(=O)NC(=O)CSc1nc(-c2ccc(C)c(C)c2)cn1-c1ccccc1	-4%	?	63*	1%	0%	131*
CC(C)c1ccc(NC2CCCN(C(=O)c3ccnc(Cl)c3)C2)cc1 (centres undefined)	11%	-7%	-3	-6%	1%	-2
Cc1nnc(SCC2=C(C(=O)O)N3C(=O)C(NC(=O)COc4ccc(F)cc4)C3SC2)s1 (centres undefined)	2%	-19%	nt	nt	nt	nt
O=[N+]([O-])c1cccc(-c2nn(-c3ccccc3)cc2CO)c1	-5%	8%	12*	8%	-1%	27
COC(=O)[C@@]1(Cc2ccc(OC)cc2)[C@H]2c3cc(C(=O)N(C)C)n(CCc4c[nH]c5ccc(O)cc45)c3C[C@H]2CN1C(=O)c1ccccc1	nt	nt	nt	-5%	nt	nt
SMILES	RE007 growth inh	Tb PYK inh	CHX counter	FBPA Giardia inh	LmPK inhibitor	Shiga toxin inh
CC(C)OC(=O)c1cccc(NC(=O)c2ccccc2)c1	-26%	2%	26*	-1%	7%	69*
CCOc1ccccc1NC(=O)C(NS(=O)(=O)c1ccc2c(c1)CCC(=O)N2)c1ccccc1 (centres undefined)	nt	-5%	nt	nt	nt	nt
COC(=O)[C@@]1(Cc2ccccc2)[C@H]2c3cc(C(=O)N(C)C)n(CCF)c3C[C@H]2CN1C(=O)c1ccccc1	nt	nt	nt	-3%	nt	nt
CC(=O)Nc1ccc(C2(c3ccc(NC(C)=O)cc3)C(=O)Nc3ccccc32)cc1	7%	0%	4	7%	7%	13
Cc1noc(Cn2c(=O)c3ccccc3n(CC(=O)Nc3cccc(Cl)c3C)c2=O)n1	nt	-6%	nt	nt	nt	nt
CSc1nsc(SCC(=O)Nc2ccccc2C(N)=O)n1	-14%	2%	11*	-1%	2%	38*
Cc1ccc(CNC(=O)C2CCC(CNS(=O)(=O)c3ccc(C)cc3)CC2)cc1 (centres undefined)	nt	5%[15.4 µM]	nt	nt	nt	nt
CCCCCCCCCCCCC/C=C/[C@@H](O)[C@H](CO)NCCCCCCCC	nt	nt	nt	-6%	nt	nt
Cc1cs/c(=N/C(=S)Nc2ccccc2)n1C	-14%	-9%	101*	-2%	-1%	143*
O=C(NCc1cccnc1)c1ccc(COc2ccccc2Cl)o1	-13%	-3%	-5	1%	1%	-15
Cc1cccc(NC(=O)c2ccccc2C(=O)O)c1	1%	-3%	9	7%	0%	0
COc1cc(C)ccc1OCCCON1C(=O)CCC1=O	23%	-1%	11	17%	5%	20*
COC(=O)C1=C(C)C(c2ccc(OC)cc2OC)NC(=O)N1 (centres undefined)	-9%	-5%	-4	0%	0%	22
CCC(=O)N1c2ccc(S(=O)(=O)CCC(=O)N3CCN(c4ccc(F)cc4)CC3)cc2CC1C (centres undefined)	nt	0%	nt	nt	nt	nt
C/C(=N\Nc1ccccn1)c1ccc(OC(F)F)cc1	4%	-4%	18	-19%	1%	38*
O=C(NC1CCCC1)C(c1ccncc1)N(C(=O)c1ccco1)c1ccc(Cl)cc1 (centres undefined)	2%	-3%	-6	12%	-6%	-3
CO[C@H]1COC(=O)[C@H]2CCCN2C(=O)C/C=C\[C@@H](C)[C@H](OC)COC(=O)[C@@H](OCc2ccccc2)/C=C\[C@@H]1C	nt	nt	nt	1%[12.9 µM]	nt	nt
O=C(COc1ccc(Cl)cc1)Nc1ccccc1Cl	-21%	0%	49*	-2%	1%	76*
Cc1cccc(SCC(=O)Nc2ccc3c(c2)OCCO3)c1	-6%	0%	39*	6%	-7%	102*
CCC(=O)Nc1ccc(OCc2nc3ccccc3s2)cc1	38%	-12%	44*	-3%	5%[11.5 µM]	117*
COc1ccc(-n2c(C)cc(C(=O)CN3CCCCC3)c2C)cc1	-4%	2%	17	-2%	0%	-3
CCCn1c(SCC(=O)Nc2ccc3c(c2)OCO3)n[nH]c1=O	21%	0%	nt	nt	nt	nt
Cc1c(O)ccc(-c2n[nH]c(C(=O)O)c2-c2nc3ccccc3s2)c1O	1%	-10%	23*	0%	4%	59*
O=C(Cc1ccccc1)Nc1sc2c(c1C(=O)Nc1ccc(Cl)cc1)CCCC2	nt	-20%	31*!	nt	nt	38
COc1ccc(-n2ccc3ccccc32)cc1	1%	7%	25*	0%	-2%	32
O=C(N/N=C1/C[C@@H](O)[C@@H](O)[C@@H]2[C@@H]3C(=O)N(C[C@@H]4CCCO4)C(=O)[C@H]3CC[C@@H]12)OCc1ccccc1	nt	nt	nt	1%[12.9 µM]	nt	nt
CC(C)c1ccc(N(CC(=O)NCc2ccco2)C(=O)CCC(=O)Nc2ccccn2)cc1	5%	-18%	11*	-3%	5%	51*

Bioassay records: PubChem BioAssay, National Center for Advancing Translational Sciences (NCATS)
